# Data from PubChem BioAssay (NCATS).
# Values joined by “and” are separate entries in the source; they are usually repeats but may differ in a detail not shown here. Equal entries are not always repeated. Inconclusive results are not listed. Unmarked numbers belong to inactive results. Active and inactive are the calls of the source. Calls follow the shape of the dose curve; as a rule, active = well fitted curve in the direction sought with a large enough effect; inconclusive = small, poorly fitted or top-dose-only effect, or another doubt; inactive = no such curve, though single readings can be large; an effect the other way counts as inactive or inconclusive.
# What was measured:
# [1] = target: Cellular tumor antigen p53 (Homo sapiens) (UniProt P04637); assay: Primary qHTS for small molecule compounds that upregulate eGFP-tagged delta133p53alpha (in N-terminal) cells. (AID 2060322); conditions: NCI-H358 eGFP-delta133p53alpha fluorescence, 24 h; activation: active compounds read high; also: nearly all actives have a fitted effect of over 75% in size; also: potency is read from the fitted curve at half-maximal effect;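 as to activation: cells pre-induced with doxycycline then dosed without doxycycline; series mostly up to about 56 µM; 0% = DMSO vehicle and 100% = reference activator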
# Cellular tumor antigen p53 (Homo sapiens), sequence (P04637 whole entry, looked up): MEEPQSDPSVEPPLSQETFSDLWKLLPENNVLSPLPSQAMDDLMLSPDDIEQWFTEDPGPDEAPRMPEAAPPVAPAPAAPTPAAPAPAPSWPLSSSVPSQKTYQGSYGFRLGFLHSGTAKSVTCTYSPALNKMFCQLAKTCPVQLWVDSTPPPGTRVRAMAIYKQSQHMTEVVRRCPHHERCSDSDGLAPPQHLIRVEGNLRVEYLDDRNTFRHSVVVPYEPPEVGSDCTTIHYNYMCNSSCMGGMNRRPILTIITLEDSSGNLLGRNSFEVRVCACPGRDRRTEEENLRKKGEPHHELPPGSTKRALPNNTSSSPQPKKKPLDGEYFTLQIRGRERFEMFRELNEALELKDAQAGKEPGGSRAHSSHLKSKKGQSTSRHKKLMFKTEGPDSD
# Summary of the method: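 NCI-H358 cells pre-induced 24 h with 10 ng/ml doxycycline for eGFP-delta133p53alpha, plated dox-free and exposed 24 h at 37C to titrated compounds. Fixed, Hoechst-stained; gated GFP peak intensity by laser scanning cytometry, normalized to DMSO (0%) and 57.5 uM 5-azacytidine (100%).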
# [2] = target: Aldehyde dehydrogenase, mitochondrial (Homo sapiens) (UniProt P05091); assay: qHTS for Inhibitors of the Aldehyde Dehydrogenase Family (ALDH2) Primary screen (AID 2061308);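 also: plate controls were vehicle for no effect and reference inhibitor for full effect; nearly all actives have a fitted effect of over 55% in size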
# [3] = BET inhibitor-based combinations targeting novel dependencies in MECOM-rearranged (r) AML: SET-2 cell line (AID 2202231); conditions: SET-2 AML cells viability, CellTiter-Glo luminescence, 48 h; viability: active compounds read low, concentration not given here; also: nearly all actives have a fitted effect of over 35% in size; also: potency is read from the fitted curve at half-maximal effect;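 as to viability: plate controls were DMSO treated cells for no effect and wells without cells for full effect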
# Summary of the method: (§1)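 Viability of cells (500 per well) is scored by luminescent CellTiter-Glo at 48 hr post-dosing. Eleven-point titrations are normalized to DMSO and empty controls and reduced to AUC values.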
# [4] = BET inhibitor-based combinations targeting novel dependencies in MECOM-rearranged (r) AML: OCI-AML3 cell line (AID 2202232); conditions: Potency: OCI-AML3 viability; also: nearly all actives have a fitted effect of over 35% in size; also: potency is read from the fitted curve at half-maximal effect
# Summary of the method: as §1
# [5] = BET inhibitor-based combinations targeting novel dependencies in MECOM-rearranged (r) AML: HNT-34 cell line (AID 2202234); also: nearly all actives have a fitted effect of over 35% in size; also: potency is read from the fitted curve at half-maximal effect
# Summary of the method: (§2)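 Using pin-tool transfer, drugs were added in 11 doses to cells (500/well), incubated 48 hr, and assessed with CellTiter-Glo. Z-AUC is a mean-centring transformation applied separately to each screened line.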
# [6] = BET inhibitor-based combinations targeting novel dependencies in MECOM-rearranged (r) AML: UCSD-AML1 cell line (AID 2202235); also: nearly all actives have a fitted effect of over 40% in size; also: potency is read from the fitted curve at half-maximal effect
# Summary of the method: as §2
# [7] = BET inhibitor-based combinations targeting novel dependencies in MECOM-rearranged (r) AML: AML-191 cell line (AID 2202236; also: nearly all actives have a fitted effect of over 35% in size; also: potency is read from the fitted curve at half-maximal effect)
# Summary of the method: as §1
# [8] = BET inhibitor-based combinations targeting novel dependencies in MECOM-rearranged (r) AML: AML-194 cell line (AID 2202237; also: nearly all actives have a fitted effect of over 40% in size; also: potency is read from the fitted curve at half-maximal effect)
# Summary of the method: as §1
# [9] = BET inhibitor-based combinations targeting novel dependencies in MECOM-rearranged (r) AML: MV-4-11 cell line (AID 2202233); also: nearly all actives have a fitted effect of over 45% in size; also: potency is read from the fitted curve at half-maximal effect
# Summary of the method: as §2
# [10] = target: Retinaldehyde dehydrogenase 3 (Homo sapiens) (UniProt P47895); assay: qHTS for Inhibitors of the Aldehyde Dehydrogenase Family (ALDH1A3) Confirmatory screens (AID 2061311); also: potency is read from the fitted curve at half-maximal effect; nearly all actives have a fitted effect of over 60% in size
# [11] = target: Retinaldehyde dehydrogenase 3 (Homo sapiens) (UniProt P47895); assay: qHTS for Inhibitors of the Aldehyde Dehydrogenase Family (ALDH1A3) Primary screen (AID 2061315);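 also: plate controls were DMSO vehicle for no effect and reference inhibitor for full effect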
# [12] = target: Aldehyde dehydrogenase 1A1 (Homo sapiens) (UniProt P00352); assay: qHTS for Inhibitors of the Aldehyde Dehydrogenase Family (ALDH1A1) Confirmatory screens (AID 2061316); also: potency is read from the fitted curve at half-maximal effect; nearly all actives have a fitted effect of over 65% in size
# [13] = target: Retinaldehyde dehydrogenase 3 (Homo sapiens) (UniProt P47895); assay: qHTS for Inhibitors of the Aldehyde Dehydrogenase Family (ALDH1A3) Validation screen (AID 2061312); also: nearly all actives have a fitted effect of over 45% in size; also: potency is read from the fitted curve at half-maximal effect
smiles,measurement,setting,value
COc1cc2c(cc1OCCCN1CCCC1)N=C(N)C21CCC1,activation,[1],5.59%
same,Potency,[2],inactive
same,viability,[3],106%
same,Potency,[4],inactive
same,Potency,[5],inactive
same,Potency,[6],inactive
same,Potency,[7],inactive
same,Potency,[8],inactive
FC(F)c1nc2ccccc2n1-c1nc(N2CCOCC2)nc(N2CCOCC2)n1,activation,[1],43.2% and 24.1%
same,Potency,[2],inactive
same,Potency,[4],0.235 µM (active)
same,Potency,[9],0.209 µM (active)
C/C=C/C=C/C(CC(=O)O)Nc1ccc(C=O)cc1 (stereo not drawn),activation,[1],-13.7%
same,Potency,[10],12.7 µM (active)
same,Potency,[11],inactive
same,Potency,[12],2.01 µM (active)
Cc1c(CN2CCN(S(C)(=O)=O)CC2)sc2c(N3CCOCC3)nc(-c3cnc(N)nc3)nc12,activation,[1],-10.7%
same,Potency,[2],inactive
same,Potency,[4],0.59 µM (active)
same,Potency,[9],1.32 µM (active)
same,Potency,[5],1.66 µM (active)
same,Potency,[6],0.186 µM (active)
same,Potency,[7],0.59 µM (active)
CCCS(=O)c1ccc2nc(NC(=O)OC)[nH]c2c1 (stereo not drawn),activation,[1],-21.8% and -4.96%
same,Potency,[2],inactive
same,Potency,[4],26.3 µM (active)
same,Potency,[9],23.5 µM (active)
same,Potency,[5],13.2 µM (active)
same,Potency,[7],8.33 µM (active)
same,Potency,[8],11.8 µM (active)
CCCCc1nc2cc(/C=C/C(=O)NO)ccc2n1CCN(CC)CC,Potency,[1],27.3 µM (active)
same,Potency,[2],inactive
same,Potency,[3],0.662 µM (active)
same,Potency,[4],0.833 µM (active)
same,Potency,[9],0.332 µM (active)
same,Potency,[5],0.833 µM (active)
same,Potency,[6],0.833 µM (active)
same,Potency,[7],0.833 µM (active)
same,Potency,[8],1.18 µM (active)
Cc1ccccc1C(C(=O)NC1CCCCC1)N(C(=O)Cn1ccnc1C)c1cccc(F)c1 (stereo not drawn),activation,[1],-12.7% and -11.5%
same,Potency,[13],inactive
same,viability,[3],116%
same,Potency,[9],inactive
same,Potency,[6],inactive
same,Potency,[7],inactive
same,Potency,[8],inactive
C=C/C=C/[C@@H]1OC[C@H](/C=C/C=C/C)[C@H]1O,activation,[1],-11.5%
same,Potency,[11],inactive
CCOc1nc2cccc(C(=O)OCc3oc(=O)oc3C)c2n1Cc1ccc(-c2ccccc2-c2noc(O)n2)cc1,activation,[1],0%
same,Potency,[13],inactive
same,Potency,[11],inactive
CO[C@@H](Cc1ccc(OCCc2nc(-c3ccccc3)oc2C)c2ccsc12)C(=O)O,activation,[1],-6.25%
same,Potency,[11],inactive
CC(C)=C/C=C\[C@H](C)[C@H]1CC[C@]2(C)C[C@@H]3C(C)=CC(=O)C3/C(CO)=C\C[C@@H]12 (stereo partly drawn),activation,[1],-9.92%
same,Potency,[11],inactive
Cc1c2cc(c(C(=O)O)c1C)OC1OC(C(O)C(O)C1O)C(O)C(O)C1OC(O2)C(O)C(O)C1O (stereo not drawn),activation,[1],-5.34%
same,Potency,[11],inactive
CC(/C=C/C=C(\C)C(=O)O[C@@H]1O[C@H](CO[C@@H]2O[C@H](CO)[C@@H](O)[C@H](O)[C@H]2O)[C@@H](O)[C@H](O)[C@H]1O)=C\C=C\C=C(C)\C=C\C=C(/C)C(=O)O[C@@H]1C[C@](O)(C(=O)O)C[C@@H](O)[C@H]1OC(=O)/C=C/c1ccc(O)c(O)c1,activation,[1],16%
same,Potency,[11],inactive
Cc1cc(OCc2nc(-c3ccccc3Cl)cs2)ccc1OCC(=O)O,activation,[1],-1.91%
same,Potency,[13],inactive
same,Potency,[11],inactive
CC(C)C(CO)Nc1nc(Nc2ccc(C(=O)O)c(Cl)c2)c2ncn(C(C)C)c2n1 (stereo not drawn),activation,[1],6.21%
same,Potency,[13],inactive
same,Potency,[11],inactive
CCc1c[nH]c2ncnc(N3CC[C@](N)(CNC(=O)c4ccc(F)cc4F)C3)c12,activation,[1],22.3%
same,Potency,[11],inactive
O[C@@H](COc1cccc2ncccc12)CN1CCN(C2c3ccccc3[C@@H]3[C@H](c4ccccc42)C3(F)F)CC1 (stereo partly drawn),activation,[1],22%
same,Potency,[13],inactive
same,Potency,[11],inactive
same,Potency,[3],26.3 µM (active)
same,Potency,[4],20.9 µM (active)
same,Potency,[9],18.6 µM (active)
same,Potency,[5],26.3 µM (active)
same,Potency,[7],23.5 µM (active)
same,Potency,[8],23.5 µM (active)
CC(=O)OC1/C(C)=C/C(=O)C(OC(C)=O)C(C)(C)/C=C/C(C)C(=O)C2(OC(C)=O)CC(C)C(OC(=O)c3ccccc3)C12 (stereo not drawn),activation,[1],-10.7%
same,Potency,[11],inactive
Cc1cc(NC(=O)Nc2ccc(F)c(F)c2)n(-c2ccccc2)n1,activation,[1],-15.8%
same,Potency,[13],inactive
same,Potency,[11],inactive
CC1CC(O)/C=C/C(O)C(O)CC(=O)Cc2c(Cl)c(O)cc(O)c2C(=O)O1 (stereo not drawn),activation,[1],4.58%
same,Potency,[11],inactive
COc1cc2c(Oc3ccc(-c4cnc(Nc5ccc(F)cc5)n(C)c4=O)cc3F)ccnc2cc1OCCCN1CCOCC1,activation,[1],11.5%
same,Potency,[13],11.2 µM (active)
same,Potency,[11],inactive
same,Potency,[3],20.9 µM (active)
same,Potency,[4],16.6 µM (active)
same,Potency,[9],0.0934 µM (active)
same,Potency,[5],0.372 µM (active)
same,Potency,[6],11.8 µM (active)
same,Potency,[7],5.9 µM (active)
same,Potency,[8],5.25 µM (active)
